# About 83,000 compounds went through this panel and 20% of them were active in at least one assay; those are over-represented in the sample as a whole.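 Results are percent growth after 48 hours of single-concentration exposure. 100 means growth as in untreated cells, lower positive values show inhibition; negative values down to -100 show cell death.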 Values without a mark were called inactive. Activity calls are given as the source filed them.
# Tested on: SN12C renal
# Test: NCI-60 one-dose screen, 48 h (100 = growth as untreated, 0 = no growth, -100 = all killed)
# Conditions: 10 µM unless noted
# Experimental: Growth inhibition of the SN12C human tumor cell line is measured as a screen for anti-cancer activity. Cells are grown in 96 well plates and exposed to the test compound for 48 hours. Compounds are tested at a single concentration, which is 10^-5 M for most compounds. The reported endpoint is percent growth (GI% or GIPRCNT), where numbers from 0 - 100% represent growth inhibition, and numbers from -100% - 0 represent cell death. For example, a value of 40 represents 60% growth inhibition. A value of 0 means no net growth occurred over the course of the experiment. A value of -40 indicates 40% of cells at the beginning of the experiment died by the end of the experiment. A value of -100 means all cells are dead at the end of the experiment.
# NCI-60 Human Tumor Cell Lines Screen was performed using the standard one-dose NCI protocol, which is described in more detail at https://dtp.cancer.gov/discovery_development/nci-60/default.htm.
# Compounds with GIPRCNT values below 10 were considered active. Activity score was based on GIPRCNT using the following formula: […]
# Score is 0 for GIPRCNT values of 100 or above, 50 for GIPRCNT values of 0, and 100 for GIPRCNT values of -100.
row,SMILES,growth
1,O=C(Nc1cn[nH]c1-c1nc2ccc(CN3CCOCC3)cc2[nH]1)NC1CC1,17%
2,O=C(Cn1ccnc1)Nc1ccc(-c2nc3ccccc3s2)cc1,84.6%
3,Cc1ccc(NC(=O)Nc2ccc(Nc3ncnc4sc5c(c34)CCOC5)cc2)cc1Cl,102%
4,N#Cc1c(-c2ccc(Cl)cc2)csc1NC(=O)Nc1cccc(C(F)(F)F)c1,-17.2% (active)
5,CC(C)NC[C@@H](C(=O)N1CCN(c2ncnc3c2[C@H](C)C[C@H]3O)CC1)c1ccc(Cl)cc1,64.4%
6,COC1CCC(N2C(=O)CNc3ncc(-c4ccc(C(C)(C)O)nc4)nc32)CC1 (stereo not given),7.07% (active)
7,CS(=O)(=O)N1CCc2c(-c3cnc(N)nc3)nc(N3CCOCC3)nc21,8.6% (active)
8,Nc1ncnc2c1c(-c1cccc(OCc3ccccc3)c1)cn2C1CC(CN2CCC2)C1 (stereo not given),35.5%
9,NC[C@@](O)(c1ccc(Cl)cc1)c1ccc(-c2cn[nH]c2)cc1,29.3%
10,Cc1cccc(NC(=O)[C@@H]2c3ccccc3C(=O)N(c3ccc(Cl)cc3)[C@H]2c2ccc(Cl)cc2)n1,66.5%
11,CC(=O)C(C(C)=O)C(c1ccccc1)C(C(C)=O)C(C)=O,98.9%
12,Cn1ncc(Cl)c1-c1cc(C(=O)N[C@H](CN)Cc2ccc(F)c(F)c2)oc1Cl,16.5%
13,CNC(=O)c1cc(Oc2cccc3nc(Nc4ccc(Cl)c(F)c4)ccc23)ccn1,63.2%
14,COCC(=O)NC/C=C/c1ccc2ncnc(Nc3ccc(Oc4ccc(C)nc4)c(C)c3)c2c1,34.9%
15,Cc1ccccc1Nc1nc2nonc2nc1Nc1cccc(C)c1C,44.3%
16,CC(N)C(Cc1ccccc1)c1ccc(Cl)cc1 (stereo not given),90.7%
17,C=CCn1c(=O)c2cnc(Nc3ccc(N4CCN(C)CC4)cc3)nc2n1-c1cccc(C(C)(C)O)n1,28.4%
18,COc1ccc(Br)cc1NC(=O)Nc1cccc2c1ccn2Cc1ccnc(N)c1,40.9%
19,CC1(COc2ccc3c(c2)ncn3-c2ccc3cccc(N4CCC(N)CC4)c3n2)COC1,32.4%
20,CC12O[C@H](C[C@@H](OC(=O)CCC(=O)O)[C@H]1O)n1c3ccccc3c3c4c(c5c6ccccc6n2c5c31)C(=O)NC4=O,38.9%

row,SMILES,growth
1,Cn1cnc2c(F)c(Nc3ccc(Br)cc3Cl)c(C(=O)NOCCO)cc21,65.9%
2,O=C1C=CC2(NN=C(c3ccccc3)N2c2ccc(Cl)cc2)c2cccc(O)c21 (stereo not given),26.4%
3,Cc1ccc(NC(=O)NC(=O)CSc2nc3ccccc3nc2C)cc1,73.7%
4,Cc1nc2ccc(-n3ncc(C(=O)c4cc5ccccc5[nH]4)c3N)cc2[nH]1,61.2%
5,Nc1nc(N)c2nc(-c3cccc(O)c3)c(-c3cccc(O)c3)nc2n1,51.4%
6,COC(=O)[C@]12CC[C@@H](C)[C@H](C)[C@@H]1C1=CC[C@@H]3[C@@]4(C)C(C=O)=C[C@@](C)(COS(C)(=O)=O)C4=CC[C@@]3(C)[C@]1(C)CC2,-37.8% (active)
7,CC(=Nc1ccccc1)C1=C(O)C(Cc2ccccc2)NC1=O (stereo not given),36.6%
8,O=C(Nc1ccc(Nc2ncnc3sc4c(c23)CCOC4)cc1)Nc1ccc(Cl)c(C(F)(F)F)c1,105%
9,Cc1cc(NCC(=O)Nc2ccc(-c3nc4ccccc4s3)cc2)no1,102%
10,Nc1cc2c(cc1Br)-c1c(C(=O)O)cccc1C2O (stereo not given),109%
11,C=CCCCC(=O)CCC(=O)OCC1O[C@@H](O[C@@H]2C(O)[C@@H](OC(C)=O)C(C)O[C@H]2O[C@H](CC=C)CCCCC)C(O)[C@@H](OC(=O)/C(C)=C/C)[C@@H]1OC(=O)/C=C/c1ccccc1 (stereo not given in full),3.86% (active)
12,COc1ccc2c(c1OC)C(=O)O[C@@H]2[C@H]1c2c(c(C#CC#Cc3ccc(F)c(F)c3)c3c(c2OC)OCO3)CCN1C,100%
13,C[N+](C)(CCOC(c1ccccc1)c1ccccc1)CC(=O)OCc1ccccc1,105%
14,O=C(c1ccc(F)c(F)c1Nc1ccc(I)cc1F)N1CC(O)([C@@H]2CCCCN2)C1,34%
15,Cc1ccc(NC(=O)c2ccc(CN3CC[C@H](N(C)C)C3)c(C(F)(F)F)c2)cc1Nc1nccc(-c2cncnc2)n1,-32.6% (active)
16,CC(C)=CCc1cc2c(cc1O)C1=C(C(=O)C3=C(C1=O)S(=O)(=O)CCN3)C(C=C(C)C)O2 (stereo not given),-36.7% (active)
17,Nc1cc(C(F)(F)F)c(-c2cc(N3CCOCC3)nc(N3CCOCC3)n2)cn1,-3.99% (active)
18,CCCCCCCC(=O)SCC/C=C/[C@@H]1CC(=O)NCc2cccc(n2)C2=N[C@@](C)(CS2)C(=O)N[C@@H](C(C)C)C(=O)N1,55.7%
19,COc1cnc2c(c1)C(=O)c1c-2n(CCCNC2=NCCS2)c(=O)c2cc(Cl)ccc12,-49.4% (active)
20,COc1cc(OC)c(C(=O)/C=C/c2cc3c(cc2OCc2ccccc2)OC(C)(C)CC3)cc1CC=C(C)C,47.6%
